The supplement of paper PMC12669032
Unmarked numbers belong to inactive results.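 Rule for the calls: active = AUC reduced over 20% with Padj below 0.05 in at least 2 of 3 replicates; inactive = otherwise.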

Experiments:
Roseburia intestinalis = experiment: growth AUC relative to DMSO control (median of replicates) (fraction); higher = more growth (less inhibition), active = hit call of the paper; conditions: 20 µM; 24 h
Outline: (§1)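 Gut bacterial monocultures were grown anaerobically at 37 °C in mGAM from a starting OD600 of 0.05 with 20 µM compound (1% DMSO), in round-bottom 96-well plates under pierced gas-permeable seals, and OD600 was read hourly for 24 h. With the minimum OD set to 0, area under the growth curve was normalised to the plate median of solvent-only wells, or to row and column medians on the industrial chemical plate. Each value is the median of three biological replicates grown on separate days.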

Streptococcus salivarius = experiment: as above; conditions: 20 µM; 24 h
Outline: as §1

SMILES | growth AUC (Roseburia intestinalis) | growth AUC (Streptococcus salivarius)
CC(Oc1ccc(Oc2ccc(Cl)cc2Cl)cc1)C(=O)O (racemic) | 0.989 | 0.934
Cc1cc(Cl)ccc1OCC(=O)O | 1.02 | 0.983
CO/N=C(/C(=O)OC)c1ccccc1COc1ccccc1C | 0.97 | 0.97
Cc1cc(Cl)ccc1O | 1.01 | 1.04
CC(Oc1cc(Cl)c(Cl)cc1Cl)C(=O)O (stereo not given) | 0.935 | 0.976
O=c1oc2ccccc2c(O)c1C1CCCc2ccccc21 (stereo not given) | 1 | 1.01
CSc1nc(NC(C)C)nc(NC(C)C)n1 | 1.02 | 1.03
COC(=O)Nc1nc2ccccc2[nH]1 | 1 | 0.971
O=C(Nc1ccccc1)c1ccccc1I | 1 | 1.03
CCOC(=O)C(O)(c1ccc(Cl)cc1)c1ccc(Cl)cc1 | 1.03 | 0.978
